According to PubChem BioAssay AID1159580 (chemical genetic matrix, 2015):
The whole screen tested about 5,500 compounds, of which about 2,000 (36%) were called active. Inconclusive results (about 18%) are left out. Rule as the data show it: active = normalized growth mostly below about 0.91 (no sharp cut-off); inconclusive = no clear call, values can overlap the other calls; inactive = mostly above about 0.92. The list shows a part of the results.

Test: chemical genetic growth profiling, strain panel (AID 1159580);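 also: tested at 20 µM; growth read once vehicle control cultures reached saturation at 30 °C; 1 = growth at the plate median or of vehicle wells; lower values mean less growth of the strain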
Settings: S. cerevisiae deletion strains, growth OD

Measured: normalized growth

O=c1ccc2cc(OC3OC(CO)C(O)C(O)C3O)c(O)cc2o1 (stereo not drawn)
inactive: locus YAL021C, strain ccr4, hits give low values 0.959 | locus YAL026C, strain drs2, hits give low values 1 | locus YAL030W, strain snc1, hits give low values 0.986 | locus YBL061C, strain skt5, hits give low values 1 | locus YBR009C, strain hhf1, hits give low values 0.995 | locus YBR023C, strain chs3, hits give low values 0.992 | locus YBR171W, strain sec66, hits give low values 1 | locus YBR231C, strain swc5, hits give low values 1.03 | locus YBR279W, strain paf1, hits give low values 0.998 | locus YCL011C, strain gbp2, hits give low values 0.974 | locus YCL016C, strain dcc1, hits give low values 0.979 | locus YCL069W, strain vba3, hits give low values 0.983 | locus YCR088W, strain abp1, hits give low values 0.985 | locus YDL005C, strain med2, hits give low values 0.989 | locus YDL040C, strain nat1, hits give low values 0.991 | locus YDR001C, strain nth1, hits give low values 0.972 | locus YDR069C, strain doa4, hits give low values 0.998 | locus YDR137W, strain rgp1, hits give low values 0.976 | locus YDR159W, strain sac3, hits give low values 1.06 | locus YDR195W, strain ref2 0.973 | locus YDR297W, strain sur2, hits give low values 0.995 | locus YDR334W, strain swr1, hits give low values 0.991 | locus YDR335W, strain msn5, hits give low values 0.991 | locus YDR392W, strain spt3, hits give low values 0.927 | locus YEL003W, strain gim4, hits give low values 1 | locus YEL037C, strain rad23, hits give low values 0.986 | locus YEL061C, strain CIN8 (second series), hits give low values 0.984 | locus YER015W, strain faa2, hits give low values 1 | locus YER016W, strain bim1, hits give low values 0.993 | locus YER111C, strain swi4, hits give low values 1.01 | locus YER155C, strain BEM2 (second series), hits give low values 1.07 | locus YFR010W, strain ubp6, hits give low values 0.997 | locus YGL167C, strain pmr1, hits give low values 0.989 | locus YGL173C, strain kem1, hits give low values 0.998 | locus YGL227W, strain vid30, hits give low values 0.989 | locus YGL240W, strain doc1, hits give low values 1.04 | locus YGL253W, strain hxk2, hits give low values 0.996 | locus YHR013C, strain ard1, hits give low values 0.992 | locus YHR027C, strain rpn1, hits give low values 0.977 | locus YHR030C, strain SLT2, hits give low values 0.985 | locus YHR079C, strain IRE1, hits give low values 0.969 | locus YHR142W, strain chs7, hits give low values 0.959 | locus YJL092W, strain hpr5, hits give low values 0.981 | locus YJL095W, strain BCK1 (second series), hits give low values 0.995 | locus YJL095W, strain BCK1, hits give low values 0.968 | locus YJL115W, strain asf1, hits give low values 0.973 | locus YJL129C, strain trk1, hits give low values 1 | locus YJL154C, strain vps35, hits give low values 0.981 | locus YJL164C, strain tpk1, hits give low values 0.947 | locus YJL166W, strain qcr8, hits give low values 1 | locus YJR066W, strain TOR1, hits give low values 0.919 | locus YKL160W, strain elf1, hits give low values 0.966 | locus YKR026C, strain gcn3, hits give low values 1 | locus YKR091W, strain srl3, hits give low values 0.989 | locus YLL001W, strain dnm1, hits give low values 0.993 | locus YLL026W, hits give low values 0.988 | locus YLL041C, strain sdh2, hits give low values 0.983 | locus YLR027C, strain aat2, hits give low values 1.01 | locus YLR113W, strain HOG1, hits give low values 0.973 | locus YLR221C, strain rsa3, hits give low values 1.04 | locus YLR258W, strain gsy2, hits give low values 0.972 | locus YLR262C, strain YPT6 (second series), hits give low values 0.98 | locus YLR320W, strain mms22, hits give low values 1.04 | locus YLR342W, strain FKS1, hits give low values 0.995 | locus YLR357W, strain rsc2, hits give low values 1 | locus YLR370C, strain arc18, hits give low values 1.02 | locus YLR384C, strain iki3, hits give low values 1.01 | locus YML120C, strain ndi1, hits give low values 0.988 | locus YMR058W, strain fet3, hits give low values 1 | locus YMR125W, strain sto1, hits give low values 0.92 | locus YMR129W, hits give low values 0.993 | locus YMR205C, strain PFK2, hits give low values 0.969 | locus YMR231W, strain pep5, hits give low values 1 | locus YNL071W, strain lat1, hits give low values 0.988 | locus YNL183C, strain NPR1, hits give low values 0.897 | locus YNL209W, strain ssb2, hits give low values 0.99 | locus YNL248C, strain rpa49, hits give low values 1.04 | locus YNL322C, strain KRE1 (second series), hits give low values 1.01 | locus YNR049C, strain mso1, hits give low values 0.982 | locus YOR001W, strain rrp6, hits give low values 1.02 | locus YOR070C, strain gyp1, hits give low values 0.998 | locus YOR080W, strain dia2, hits give low values 1.01 | locus YOR083W, strain WHI5, hits give low values 0.964 | locus YOR106W, strain vam3, hits give low values 0.939 | locus YOR231W, strain MKK1, hits give low values 0.973 | locus YOR265W, strain rbl2, hits give low values 1 | locus YOR270C, strain vph1, hits give low values 1.03 | locus YOR290C, strain snf2, hits give low values 0.919 | locus YPL051W, strain arl3, hits give low values 1.02 | locus YPL078C, strain atp4, hits give low values 0.935 | locus YPL106C, strain sse1, hits give low values 1.01 | locus YPL240C, strain hsp82, hits give low values 0.998 | locus YPL256C, strain CLN2, hits give low values 0.956
